Compounds with a hit are over-represented: about 8% of the library has one in this group of screens.
MCF10A rereplic = inducers of DNA re-replication in MCF 10A breast cells; MCF 10A DNA re-replication, Hoechst nuclear intensity, 48 h; Potency, µM (titrated, usually from 46.1 µM), for inactives: at the highest dose activity, positive = re-replication, actives largely listed as activators; actives 2.9% (n = 350,000); further: % of control where 0% means no effect; nearly all actives have a fitted effect of over 50% in size
HT1080NT lethal = kills 2HG-producing HT-1080-NT fibrosarcoma cells; HT-1080-NT fibrosarcoma viability, CellTiter-Glo ATP luminescence, 48 h; Potency, µM (titrated, usually from 46.1 µM), for inactives: top-dose activity, negative = less viability, usual class: cytotoxic; actives 1.6% (n = 360,000); AID 686970;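 further: NT is the 2HG producing partner of a matched IDH1 knockdown line; 0% = DMSO-treated cells and -100% = media-only wells without cells; nearly all actives have a fitted effect of over 55% in size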
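Viability of the 2HG-overproducing fibrosarcoma line after 48 hours of compound exposure at 37 degrees C was determined by luminescence with CellTiter-Glo, and concentration-effect curves were then fitted and categorized.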
HT1080 IDH1KD tx = kills HT-1080 cells with IDH1 knockdown; HT-1080 IDH1 knockdown viability, ATP luminescence, 48 h; Potency, µM (titrated, usually from 46.1 µM), for inactives: at the top dose activity, negative = toxicity, hits mostly cytotoxic; actives 2% (n = 360,000); AID 686971;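 further: 0% = DMSO wells and -100% = cell-free medium wells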
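Luminescent ATP read-out (CellTiter-Glo, 10 min at room temperature) after 48 h compound exposure at 37 °C gave viability of IDH1-knockdown HT-1080 cells. Activity was normalised to DMSO and cell-free wells, then fitted as concentration-response curves.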
SW480 rerep = induces DNA re-replication in SW480 colon adenocarcinoma cells; SW480 DNA re-replication, Hoechst DNA content imaging, 48 h; actives 1.8% (n = 340,000); Potency, µM (top dose mostly 46.1 µM), for the others: at the top dose re-replication activation, hits mostly activators; AID 624297; further: % of control where 0% means no effect; nearly all actives have a fitted effect of over 55% in size
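Image-based read-out: total Hoechst fluorescence of nuclei (405 nm excitation, 500-530 nm emission), with hits raising the fraction of high-intensity nuclei. SW480 colon cells incubated 48 hr with compounds at 37 C.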
KB-V1 MDR tox = kills drug-selected multidrug resistant KB-V1 cells; actives 3.4% (n = 400,000); KB-V1 MDR cells viability, CellTiter-Glo, 72 h; Potency, µM (titrated, usually from 46.1 µM), usual class: cytotoxic; further: on the % scale 0 is the no-effect control and ±100 the full control effect; nearly all actives have a fitted effect of over 60% in size
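Luminescent ATP read-out (CellTiter-Glo, 10 min) measures survival of drug-selected KB-V1 MDR cells after 72 h, 37 degrees C compound exposure. Medium: phenol-red-free DMEM, 10% FBS. Values from fitted concentration-response curves.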
KB-3-1 tox = kills parental KB-3-1 adenocarcinoma cells | KB-3-1 viability, CellTiter-Glo ATP luminescence, 72 h | Potency, µM (titrated, usually from 46.1 µM), actives largely listed as cytotoxic | actives 1.4% (n = 400,000) | AID 1347075; further: on the % scale 0 is the no-effect control and ±100 the full control effect; nearly all actives have a fitted effect of over 60% in size
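Screening of KB-3-1 cells (DMEM, 10% FBS, phenol-red free) ran from lowest to highest compound concentration; after 72 h at 37 °C viability was read luminescently and curves fitted.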
* hit, by the source's call; i = inactive; ? = inconclusive; / = no result shown; ! = repeats disagree; [ ] = another dose, or the depositor's remark. The call rests on the fitted dose curve; in most records, active means well fitted curve in the direction sought with a large enough effect; inconclusive means small, poorly fitted or top-dose-only effect, or another doubt; inactive means no such curve, though single readings can be large; an effect the other way counts as inactive or inconclusive. Potency means the concentration at half of the fitted maximal effect.

SMILES | MCF10A rereplic | HT1080NT lethal | HT1080 IDH1KD tx | SW480 rerep | KB-V1 MDR tox | KB-3-1 tox
COc1ccc(-c2nnc(SC(C)C(=O)Nc3nccs3)n2-c2ccccc2)cc1OC (stereo not given) | -1% | 4% | 0% | -4% | 15µM* | i
CCOC(=O)c1c(C)[nH]c(C)c1S(=O)(=O)N(C)CC(=O)Nc1cc(Cl)ccc1OC | / | / | / | / | i | i
CCc1nnc(NC(=O)CCS(=O)(=O)c2ccccc2)s1 | 15µM* | -1% | -10% | 18µM* | i | i
N=c1c(S(=O)(=O)c2ccc(F)cc2)cc2c(=O)n3ccccc3nc2n1CC1CCCO1 (stereo not given) | 16µM* | 5% | 8% | 18µM* | i | i
Cc1cccc(-n2nnnc2SCn2nnc3ccccc3c2=O)c1 | 18% | 6% | -5% | -1% | 13µM* | i
CN=C1S/C(=C\c2ccc(Cl)cc2)C(=O)N1C | ? | 12% | 13% | 23µM* | i | i
CCN1CCN(c2nc(Nc3cccc(OC)c3)nc(N)c2[N+](=O)[O-])CC1 | 28% | ? | ? | 16µM* | i | ?
COCC(=O)N[C@H]1CC[C@@H](CC(=O)OC)O[C@@H]1CO | / | 22% | 9% | / | i | i
Cc1ccc(C(CC(=O)N2CCCC2)c2ccccc2)c(O)c1 (stereo not given) | -4% | 16% | 10% | -8% | i | i
O=C(C[n+]1ccnc2ccccc21)c1ccc(Cl)cc1 | / | / | / | / | i | i
O=C(O)/C=C/C(=O)Nc1ccc(S(=O)(=O)Nc2nccs2)cc1 | -3% | ? | 17% | 2% | i | i
CCN(CC(=O)Nc1ccc(OC)c(OC)c1)CC(=O)Nc1ccccc1C(F)(F)F | 8% | 3% | -4% | -5% | i | i
Brc1ccc(CSc2ccc3nnc(-c4ccccn4)n3n2)cc1 | 10% | -22% | -26% | -2% | 15µM* | i
O=C(NC(=S)Nc1ccccc1O)c1ccc(-c2ccc(Cl)cc2)o1 | 16µM* | ? | ? | 14% | i | ?
C=CCn1c(SCc2csc(C)n2)nc2sc3c(c2c1=O)CCC(C)C3 (stereo not given) | 21µM* | 1% | -10% | -1% | i | i
COc1ccc2[nH]c(C(=O)N/N=C/c3ccccc3OC)cc2c1 | 27% | ? | ? | ? | i | ?
CCOC(=O)C(CCc1ccccc1)NC1CCc2ccccc2N(CC(=O)O)C1=O (stereo not given) | 30µM* | / | / | 27µM* | / | /
CCCc1n[nH]c(=O)c2c1nnn2Cc1ccccc1 | -2% | 2% | -2% | 5% | i | i
CS(=O)(=O)c1ccc2nc(NC(=O)CCS(=O)(=O)c3ccccc3)sc2c1 | 3.3µM* | -26% | 21µM* | 3.7µM* | i | i
CC(=O)c1cccc(NC(=O)c2ccc([N+](=O)[O-])o2)c1 | 4.1µM* | 15µM* | ? | ? | 16µM* | ?
Cn1cc(/C=N/n2cnc3scc(-c4ccc(Cl)cc4)c3c2=O)c2ccccc21 | 0.33µM* | ? | 0.46µM* | 0.58µM* | ? | ?
CC(C)(C)c1ccc(C(=O)C[n+]2cccc(Br)c2)cc1 | / | / | / | / | i | i
COC(=O)[C@]12CCCCC=C1N(Cc1cccc3ccccc13)C(=O)[C@H](CC(=O)NCc1cccc(C(F)(F)F)c1)C2 | / | ? | ? | / | 9.2µM* | ?
COC(=O)C1=C(C)Nc2nnnn2C1c1cccnc1 (stereo not given) | 7% | -1% | 0% | 1% | i | i
CCOC(=O)c1ccc(NC(=O)c2c(NCc3cc(OC)ccc3OC)sc3c2CCC3)cc1 | / | / | / | / | i | i
COc1ccc(NC(=O)CSc2nc(C)cs2)c([N+](=O)[O-])c1 | 10% | -2% | 3% | -6% | 23µM* | i
